Counter-ions that a name gives are not always drawn.
What was measured:
Experiment in all cases: Euclidean distance of Cell Painting phenotypic profile (signed KS, 77 features) to DMSO centroid (dimensionless distance); 5 or 10 uM (library dependent); higher = stronger phenotypic change vs DMSO (phenoactivity)
Settings in all cases: 48 h
786-O = system: 786-O
Method in brief: (§1)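 Library compounds were applied at 10 or 5 uM, depending on the library, with 0.1% DMSO final, for 48 h to five cancer lines and a healthy fibroblast line. After staining, cells were imaged confocally at 20X across 9 fields per well, and Harmony extracted 77 features, each scored as a signed Kolmogorov-Smirnov statistic against vehicle wells on the same plate. Phenoactivity is the Euclidean distance between each profile and the median vehicle profile, with profiles first plate-position corrected, correlation-weighted and averaged over replicates at the top dose.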

A549 = system: A549
Method in brief: as §1

DU145 = system: DU145
Method in brief: as §1

FB = system: FB
Method in brief: as §1

HEPG2 = system: HEPG2
Method in brief: as §1

OVCAR4 = system: OVCAR4
Method in brief: as §1

| SMILES | Euclidean distance (786-O) | Euclidean distance (A549) | Euclidean distance (DU145) | Euclidean distance (FB) | Euclidean distance (HEPG2) | Euclidean distance (OVCAR4) |
| --- | --- | --- | --- | --- | --- | --- |
| CC/C(=C(\c1ccc(O)cc1)c1ccc(OCCNC)cc1)c1ccccc1 [Endoxifen HCl] | 4.21 | 3.39 | 2.59 | 3.3 | 4.86 | 3.32 |
| O=C(NCc1c(F)cc(F)cc1F)c1cn2c(c(O)c1=O)C(=O)N1[C@H]3CC[C@H](C3)O[C@@H]1C2 [Bictegravir] | 1.77 | 3.73 | 2.63 | 2.16 | 1.04 | 2.99 |
| COC1=CC(c2cc3ccccc3[nH]2)=N/C1=C\c1[nH]c(C)cc1C [Obatoclax Mesylate (GX15-070)] | 4.8 | 4.59 | 2.78 | 4.82 | 3.8 | 3.71 |
| Cc1ncc([N+](=O)[O-])n1C [Dimetridazole] | 1.08 | 0.82 | 1.15 | 0.783 | 0.672 | 0.957 |
| C#Cc1cccc(Nc2ncnc3cc(OCCOC)c(OCCO)cc23)c1 | 1.88 | 1.49 | 1.82 | 2.87 | 1.07 | 2.03 |
| CC(C)(Oc1ccc(CCNC(=O)c2ccc(Cl)cc2)cc1)C(=O)O [Bezafibrate] | 0.885 | 1.16 | 0.777 | 1.09 | 1.04 | 1.71 |
| CC(C)N(C[C@H]1O[C@@H](n2cnc3c(N)ncnc32)[C@H](O)[C@@H]1O)[C@H]1C[C@@H](CCc2nc3cc(C(C)(C)C)ccc3[nH]2)C1 | 0.867 | 0.931 | 1.3 | 1.28 | 0.884 | 0.955 |
| Cc1cn([C@H]2C[C@H](N=[N+]=[N-])[C@@H](CO)O2)c(=O)[nH]c1=O [Zidovudine] | 1.52 | 0.708 | 1.19 | 1.2 | 1.54 | 0.957 |
| N[C@H](Cc1ccccc1)C(=O)O [D-Phenylalanine] | 1.65 | 1.05 | 0.814 | 0.864 | 0.733 | 0.852 |
| CCCNS(=O)(=O)Nc1ncnc(OCCOc2ncc(Br)cn2)c1-c1ccc(Br)cc1 [Macitentan] | 1.36 | 0.708 | 0.918 | 0.878 | 0.806 | 0.809 |
| O=C(O[C@@H]1C[C@@H]2C[C@H]3C[C@H](C1)N2CC3=O)c1c[nH]c2ccccc12 [Dolasetron] | 1.37 | 2.35 | 2.37 | 1.37 | 0.624 | 2.04 |
| COc1cc(Cc2cnc(N)nc2N)cc(OC)c1OC [Trimethoprim] | 1.42 | 0.849 | 0.917 | 1.39 | 0.86 | 1.12 |
| COc1ccc2c(c1)c(CC(=O)N1CCOCC1)c(C)n2C(=O)c1ccc(Cl)cc1 | 0.785 | 0.772 | 0.859 | 0.741 | 0.95 | 0.74 |
| CC(C)NCC(O)COc1cccc2[nH]ccc12 (configuration not stated) [Pindolol] | 0.941 | 0.858 | 0.721 | 1.06 | 0.588 | 0.895 |
| CCCC1O[C@@H]2C[C@H]3[C@@H]4CCC5=CC(=O)C=C[C@]5(C)[C@H]4[C@@H](O)C[C@]3(C)[C@]2(C(=O)CO)O1 (some centres not stated) [Budesonide] | 3.14 | 1.89 | 2.06 | 3.49 | 2.09 | 2.47 |
| Cn1ncnc1[C@H]1c2n[nH]c(=O)c3cc(F)cc(c23)N[C@@H]1c1ccc(F)cc1 | 1.03 | 1.17 | 0.939 | 1.27 | 1.56 | 0.901 |
| Cc1ccc(-c2nc(N)nc3c2nnn3Cc2cccc(CO[C@H]3CCOC3)n2)o1 | 0.843 | 0.446 | 0.81 | 1.32 | 0.731 | 0.627 |
| CO/N=C1\C[C@]2(C[C@@H]3C[C@@H](C/C=C(\C)C[C@@H](C)/C=C/C=C4\CO[C@@H]5[C@H](O)C(C)=C[C@@H](C(=O)O3)[C@]45O)O2)O[C@H](/C(C)=C/C(C)C)[C@H]1C [Moxidectin] | 3.17 | 2.11 | 2.44 | 1.21 | 0.757 | 1.63 |
| CC[C@H]1OC(=O)[C@H](C)[C@@H](O[C@H]2C[C@@](C)(OC)[C@@H](O)[C@H](C)O2)[C@H](C)[C@@H](O[C@@H]2O[C@H](C)C[C@H](N(C)C)[C@H]2O)[C@](C)(O)C[C@@H](C)CN(C)[C@H](C)[C@@H](O)[C@]1(C)O [Azithromycin] | 0.885 | 0.638 | 1.38 | 1.53 | 2.1 | 1.08 |
| C[C@@H]1CN(C(=O)c2ccc(NC(=O)c3cc(O[C@H](C)c4c(Cl)ccc(F)c4Cl)c(N)nn3)cc2)C[C@H](C)N1 [Ensartinib (X-396) dihydrochloride] | 5.01 | 4.53 | 3.15 | 4.29 | 3.74 | 3.35 |
| CCCN1CCCC[C@H]1C(=O)Nc1c(C)cccc1C [Ropivacaine] | 1.19 | 1.64 | 0.902 | 1.93 | 1.18 | 1.31 |
| Clc1ccc(C(Cn2ccnc2)OCc2c(Cl)cccc2Cl)c(Cl)c1 (configuration not stated) [Isoconazole nitrate] | 1.02 | 0.91 | 1.26 | 0.868 | 0.714 | 1.04 |
| Cc1ncc(C[n+]2csc(CCO)c2C)c(N)n1 [Thiamine HCl (Vitamin B1)] | 1.43 | 0.642 | 0.753 | 0.562 | 1.12 | 1.21 |
| Cc1c(-c2ccc(O)cc2)n(Cc2ccc(OCCN3CCCCCC3)cc2)c2ccc(O)cc12 [Bazedoxifene Acetate] | 4.76 | 4.78 | 3.21 | 4.56 | 4.37 | 3.76 |

| SMILES | Euclidean distance (786-O) | Euclidean distance (A549) | Euclidean distance (DU145) | Euclidean distance (FB) | Euclidean distance (HEPG2) | Euclidean distance (OVCAR4) |
| --- | --- | --- | --- | --- | --- | --- |
| N[C@H]1C[C@@H]1c1ccc(-c2cccc(O)c2)cc1 | 1.26 | 1.27 | 1.07 | 1.18 | 0.624 | 1.45 |
| OC[C@H]1O[C@@H](c2ccc(F)c(Cc3cc4ccccc4s3)c2)[C@H](O)[C@@H](O)[C@@H]1O [Ipragliflozin (ASP1941)] | 0.648 | 0.591 | 0.895 | 0.802 | 0.412 | 0.699 |
| CCN(CC)Cc1ccc2cc(COC(=O)Nc3ccc(C(=O)NO)cc3)ccc2c1 [Givinostat (ITF2357)] | 2.68 | 3.9 | 2.88 | 3.63 | 4.2 | 3.32 |
| CC(=O)OCC(=O)[C@@]1(O)CC[C@H]2[C@@H]3CCC4=CC(=O)CC[C@]4(C)[C@H]3C(=O)C[C@@]21C [Cortisone acetate] | 1.03 | 0.746 | 1.1 | 1.06 | 0.755 | 1.67 |
| CC(=O)O[C@]1(C(C)=O)CC[C@H]2[C@@H]3C[C@H](C)C4=CC(=O)CC[C@]4(C)[C@H]3CC[C@@]21C [Medroxyprogesterone acetate] | 1.02 | 1.4 | 1.65 | 1.31 | 1 | 1.06 |
| NS(=O)(=O)c1cc(C2(O)NC(=O)c3ccccc32)ccc1Cl (configuration not stated) [Chlorthalidone] | 0.738 | 0.425 | 1.18 | 1.4 | 0.481 | 0.876 |
| c1ccc2c(CCNc3ccc(Nc4ccncc4)cc3)c[nH]c2c1 | 2.61 | 2.76 | 1.77 | 2.87 | 2.65 | 3.75 |
| C[C@@]1(C(=O)Nc2ccc(F)nc2)CCCN1c1nc(Nc2cc(C3CC3)n[nH]2)c2cccn2n1 | 2.52 | 3.2 | 3.3 | 3.23 | 2.63 | 3.61 |
| CO[C@H]1/C=C\C=C(/C)C(=O)NC2=CC(=O)C(NCCN(C)C)=C(C[C@@H](C)C[C@H](OC)[C@H](O)[C@@H](C)/C=C(\C)[C@@H]1OC(N)=O)C2=O | 2.76 | 2.89 | 4.03 | 3.32 | 3.56 | 2.71 |
| CCc1nn(CCCN2CCN(c3cccc(Cl)c3)CC2)c(=O)n1CCOc1ccccc1 [Nefazodone hydrochloride] | 1.29 | 1.42 | 1.27 | 1.04 | 1.67 | 0.618 |
| CN(CCCCCCCCCCN(C)C(=O)Oc1cccc([N+](C)(C)C)c1)C(=O)Oc1cccc([N+](C)(C)C)c1 [Demecarium Bromide] | 0.786 | 0.898 | 0.6 | 1.07 | 1.17 | 1.24 |
| COc1c2occc2c(OC)c2c(=O)cc(C)oc12 [Khellin] | 1.37 | 0.619 | 0.84 | 0.769 | 1.17 | 0.887 |
| Cn1cc(CNCC2CCN(c3ncc(C(=O)NO)cn3)CC2)c2ccccc21 | 2.78 | 4.19 | 3.88 | 3.5 | 4.44 | 3.65 |
| CCN(CC)C(=O)/C(C#N)=C/c1cc(O)c(O)c([N+](=O)[O-])c1 [Entacapone] | 0.439 | 0.512 | 0.513 | 1.1 | 0.422 | 0.77 |
| CCOc1cc2ncc(C#N)c(Nc3ccc(OCc4ccccn4)c(Cl)c3)c2cc1NC(=O)/C=C/CN(C)C [Neratinib (HKI-272)] | 2.26 | 2.39 | 2.02 | 4.01 | 0.96 | 2.16 |
| N[C@@H](Cc1cc(I)c(Oc2cc(I)c(O)c(I)c2)c(I)c1)C(=O)O [L-Thyroxine] | 1.38 | 1.12 | 1.19 | 0.961 | 0.718 | 1.45 |
| NC(=O)c1ccc(OCCCN2CC3CCCC3C2)cc1 (configuration not stated) | 1.32 | 1.16 | 1.39 | 1.36 | 0.495 | 1.23 |
| CNCc1cc(-c2ccccc2F)n(S(=O)(=O)c2cccnc2)c1 [Vonoprazan Fumarate (TAK-438)] | 0.884 | 0.5 | 0.972 | 1.23 | 0.474 | 0.89 |
| CC(C(=O)O)c1cccc(Oc2ccccc2)c1 (configuration not stated) [Fenoprofen Calcium] | 0.95 | 0.634 | 0.599 | 0.997 | 1.16 | 1.97 |
| CCCCC1=NC2(CCCC2)C(=O)N1Cc1ccc(-c2ccccc2S(=O)(=O)Nc2noc(C)c2C)c(COCC)c1 | 1.6 | 0.599 | 1.01 | 0.872 | 0.445 | 0.927 |
| O=C1[C@H]2CCCC[C@H]2C(=O)N1CCCCN1CCN(c2nsc3ccccc23)CC1 [Perospirone hydrochloride] | 2.05 | 1.44 | 1.08 | 1.59 | 1.05 | 1.36 |
| N#Cc1ccc(Oc2ccc3c(c2)COB3O)cc1 [Crisaborole (AN2728)] | 1.25 | 1 | 0.832 | 0.837 | 2.52 | 1.91 |
| COc1cc(C[C@H]2C(=O)OC[C@@H]2Cc2ccc(OC)c(OC)c2)ccc1O [(-)-Arctigenin] | 1.04 | 1.48 | 1.36 | 0.929 | 2.46 | 1.29 |
